Autofluor counter: compound fluorescence in toxin protease inhibitor counterscreen; fluorescence intensity (no concentration beside the values); AID 624483; 360,000 tested, 3.1% active; compound autofluorescence counterscreen, microsphere flow cytometry; hits give high values; in the data active means fluorescence intensity above about 16000; inconclusive means no clear call, values can overlap the other calls
BoNT-A LC inh2: blocks Botulinum neurotoxin A light chain protease; 360,000 tested, 0.17% active; AID 588499; multiplex microsphere protease substrate cleavage, flow cytometry; inhibition, % at 10 µM
BoNT F protease: blocks Botulinum neurotoxin F light chain protease; Multiplex microsphere protease cleavage assay, flow cytometry; inhibition, % at 10 µM; 360,000 tested, 0.22% active; AID 588497; in the data active means inhibition above about 35%, passing the limit was not always enough; inconclusive means no clear call, values can overlap the other calls
MazEF act: activators of E. coli MazEF toxin-antitoxin RNase. P0AE70. FAM/BHQ RNA-DNA oligo cleavage fluorescence, 5 h. activation, % at 20 µM. 350,000 tested, 0.32% active. AID 504720; in the data active means activation above about 50%
Target sequence (P0AE70 whole entry, looked up): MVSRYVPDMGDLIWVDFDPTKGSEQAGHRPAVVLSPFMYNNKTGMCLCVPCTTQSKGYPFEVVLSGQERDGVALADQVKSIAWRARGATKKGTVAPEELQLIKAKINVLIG
Anthrax LF inh2: inhibitors of Bacillus anthracis lethal factor protease; P15917; multiplex microsphere protease cleavage assay, LF; inhibition, % at 10 µM; 360,000 tested, 0.12% active
A number is an active result; - = inactive; ? = inconclusive; . = not tested or not shown. A selection: hits, their analogues and other compounds. The true share with any hit is near 3.7%. Unless noted, no stated cut-off is given here; in the data, active means inhibition above about 30%; inconclusive means no clear call, values can overlap the other calls; inactive means below that.

SMILES	Autofluor counter	BoNT-A LC inh2	BoNT F protease	MazEF act	Anthrax LF inh2
Cc1cc(C)n(C(=O)COc2ccc(Cl)cc2Cl)n1	-	-	-	-	-
O=C(NCc1cccs1)c1noc2c1CCCCC2	16908	-	-	-	-
CCN(CC)S(=O)(=O)c1ccc(C(=O)NCc2n[nH]c(=S)n2Cc2ccccc2)cc1	21413	-	-	-	-
O=C(COc1ccc(S(=O)(=O)N2CCOCC2)cc1)Nc1ccccc1C(F)(F)F	22134	-	-	-	-
O=S(=O)(c1ccc(NC(=S)N2CCCCC2CO)cc1)N1CCOCC1 (stereo not drawn)	-	-	-	-	-
CCNC(=S)NNC(=O)c1cc(C2CC2)nc2ccccc12	22689	-	-	-	-
COc1ccc(-c2noc(C3CCCN(S(=O)(=O)c4cccc(Cl)c4)C3)n2)cc1OC (stereo not drawn)	23625	-	-	-	-
O=C(Nc1ccc(Cl)c([N+](=O)[O-])c1)c1ccc(NCCCN2CCOCC2)c([N+](=O)[O-])c1	23261	-	-	-	-
Cc1ccccc1NC(=S)NNC(=O)c1ccoc1C	24040	-	-	-	-
COc1ccc([C@H]2C[C@@H](n3cc(-c4ccc(F)cc4)nn3)[C@H](O)CN2C(=O)C2CCCCC2)cc1	-	-	-	-	-
O=C(CCCn1c(=O)c2sccc2n(CC(=O)NCc2ccco2)c1=O)NCc1ccco1	20462	?	-	-	-
CCOc1cc(C(=O)N2CCN(C/C=C/c3ccccc3)CC2)cc(OCC)c1OCC	-	-	-	-	-
NC(C(=O)O)C1ON=C(Cl)C1O (stereo not drawn)	-	-	-	-	-
CC1(C)c2ccccc2N2CCC(=O)NC21/C=C/c1ccco1 (stereo not drawn)	.	.	.	105.7	.
CCOc1cc(N2CCOCC2)c(OCC)cc1NC(=O)CN1C(=O)NC(CC)(c2ccc(F)cc2)C1=O (stereo not drawn)	-	-	-	-	-
Cc1ccc(C(=O)NNC(=O)c2ccc(SCC3CCCO3)c([N+](=O)[O-])c2)cc1 (stereo not drawn)	-	-	-	-	-
CCOC(=O)C1CCN(Cc2ccccc2C(F)(F)F)CC1	-	-	-	-	-
CCC(C(=O)NC1CCCC1)N(C(=O)Cn1nnc(-c2ccc(C)o2)n1)c1cnc2ccccc2c1 (stereo not drawn)	26220	-	-	-	-
CCCCCCNC(=O)CCNC(=O)c1cc(OC)c(OC)c(OC)c1	22280	-	-	-	-
O=C(c1ccc(Oc2ccccc2)cc1)c1nc2c(n1O)CCCC2	23776	?	-	-	-
CCC(=O)Nc1cccc(NC(=O)c2ccc(C)c([N+](=O)[O-])c2)c1	-	-	-	-	-
COc1ccc(C(=O)c2nc3c(n2O)CCCC3)cc1OC	-	-	-	-	-
Cc1cccc(C(=O)Nc2ccccc2NC(=O)c2cccc(C)c2)c1	-	-	-	-	-
Cc1c(NC(=O)c2ccccc2F)c(=O)n(-c2ccccc2)n1C	16314	?	-	-	-
Cc1ccc(S(=O)(=O)N2CCC(=O)c3ccccc32)cc1	-	-	-	-	-
SMILES	Autofluor counter	BoNT-A LC inh2	BoNT F protease	MazEF act	Anthrax LF inh2
C[C@H](O)[C@@H]1C(=O)N2CCc3c([nH]c4ccccc34)[C@@H]2C[C@@H]1N(C)C(=O)Nc1cc(Cl)cc(Cl)c1	-	-	-	-	-
CCOc1ccc(NC(=O)Cn2c(=O)n(CCCC(=O)NC3CCN(Cc4ccccc4)CC3)c(=O)c3ccccc32)cc1	-	-	-	-	-
Cc1nnc(NC(=O)CSc2ncnc3scc(-c4ccccc4)c23)s1	21836	?	-	-	-
S=C(NN=C(C1CC1)C1CC1)Nc1ccccc1	17259	-	-	-	-
O=C(Cn1c(=O)oc2cc(S(=O)(=O)N3CCCC3)ccc21)Nc1ccccn1	-	-	-	.	-
COc1ccc(C(=O)C[n+]2cc(Br)cc3ccccc32)cc1[N+](=O)[O-]	-	116	52	-	-
CC(=O)NC(=O)NC1CSCC1OC(C)=O (stereo not drawn)	23409	?	-	-	-
O=C(NCCN1CCN(Cc2ccccc2)CC1)c1ccc(CS(=O)(=O)c2c(Cl)cccc2Cl)o1	-	-	-	-	-
CN(C)CCN1C(=O)C(=O)/C(=C(/O)c2ccc(F)cc2)C1c1ccccc1F (stereo not drawn)	22555	-	-	-	-
Cc1ccc(C)c(OCCCN2CCCC2)c1	21161	-	-	-	-
Cc1nn(-c2ccccc2)c(OC(=O)c2cccs2)c1S(=O)(=O)c1ccccc1	-	-	-	-	-
CC(C)(C)c1ccc(C(=O)N2CCC2(C)C(=O)Nc2cnc3ccccc3c2)cc1 (stereo not drawn)	-	-	-	.	-
O=C1CC=Nc2ccc([N+](=O)[O-])cc21	-	-	-	-	-
Fc1cccc(Cl)c1CNc1ccc(N2CCCC2)cc1	-	-	-	-	-

Source: PubChem
